# Test results from PubChem BioAssay (Tox21).
# Inconclusive results are not listed. A call without a number means that no potency is given here. Values without a mark were called inactive. The source made the active and inactive calls. Unless noted, the call rests on the fitted dose curve; in most records, active means well fitted curve in the direction sought with a large enough effect in the repeat runs; inconclusive means weak or mixed curves; inactive means no such curve, though single readings can be large; an effect the other way counts as inactive or inconclusive.
# Columns and labels:
# [1] = target: Luciferin 4-monooxygenase (Photinus pyralis) (UniProt P08659); assay: qHTS assay to identify small molecule inhibitors of firefly luciferase (AID 1224835); further: nearly all actives have a fitted effect of over 25% in size; further: potency means the concentration at half of the fitted maximal effect; on activity change, negative = inhibition: series mostly up to about 120 µM
# How it was run: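 Quantitative HTS format; KM concentrations of both substrates. Purified P. pyralis FLuc activity quantified from luminescence images.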
# [2] = qHTS assay to identify small molecule agonists of the constitutive androstane receptor (CAR) signaling pathway - cell viability counter screen (AID 1224836); further: series mostly up to about 92 µM; nearly all actives have a fitted effect of over 45% in size
# How it was run: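 Compound titrations (15 concentrations) went onto HepG2-CYP2B6-hCAR cells 4 h after seeding, alongside PK11195 at a final 0.75 uM; a 23 h, 37 C/5% CO2 incubation preceded CellTiter-Fluor viability measurement.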
# [3] = qHTS assay to identify small molecule antagonists of the constitutive androstane receptor (CAR) signaling pathway - cell viability counter screen (AID 1224837); further: series mostly up to about 92 µM; nearly all actives have a fitted effect of over 45% in size
# How it was run: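 CITCO at 50 nM final was added alongside compounds (15 concentrations) to double-stable hCAR/CYP2B6-2.2kb HepG2 cells. Following 23 hr at 37 C, cell viability was quantified by CellTiter-Fluor fluorescence intensity.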
# [4] = target: Nuclear receptor subfamily 1 group I member 3 (Homo sapiens) (UniProt Q14994); assay: qHTS assay to identify small molecule antagonists of the constitutive androstane receptor (CAR) signaling pathway (AID 1224838); further: nearly all actives have a fitted effect of over 40% in size
# How it was run: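 Inhibition of CITCO-driven (50 nM final) CYP2B6 reporter expression is measured in HepG2 cells stably carrying hCAR. Fifteen compound concentrations are applied for 24 h at 37 C, followed by luciferase luminescence.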
# [5] = target: Nuclear receptor subfamily 1 group I member 3 (Homo sapiens) (UniProt Q14994); assay: qHTS assay to identify small molecule agonists of the constitutive androstane receptor (CAR) signaling pathway (AID 1224839); further: nearly all actives have a fitted effect of over 15% in size; further: potency means the concentration at half of the fitted maximal effect; on activation: series mostly up to about 92 µM
# How it was run: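 In this screen, CAR-driven CYP2B6 promoter activity is measured by luminescence in HepG2-CYP2B6-hCAR cells after 24 h with test compounds and 0.75 uM PK11195 (final concentration).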
# [6] = qHTS assay to identify small molecule antagonists of the estrogen related receptor signaling pathway with the pleiotropic PPARgamma coactivator (PGC) from Tox21 10K library - cell viability counter screen (AID 1224840; active means well fitted cell-killing curve with a large enough effect in the repeat runs, not every such curve was filed as active; further: nearly all actives have a fitted effect of over 40% in size)
# How it was run: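 Readout: fluorescence intensity from CellTiter-Fluor after 30 min at 37 C/5% CO2. Preceded by 17.5 h treatment of PGC/ERR cells with DMSO-dissolved compounds, added 6 h post-seeding.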
# [7] = qHTS assay to identify small molecule agonists of the estrogen related receptor signaling pathway with the pleiotropic PPARgamma coactivator (PGC) from Tox21 10K library (AID 1224842); further: nearly all actives have a fitted effect of over 15% in size
# How it was run: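 PGC/ERR reporter cells (NTP line) were seeded 2,000 per well, rested 6 h at 37 C/5% CO2, then pin-dosed with compounds in DMSO for 18 h at 37 C; luciferase read by One-Glo luminescence after 30 min at room temperature.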
# [8] = qHTS assay to identify small molecule agonists of the hypoxia (HIF-1) signaling pathway - cell viability counter screen (AID 1224844; calls by dose curve; further: nearly all actives have a fitted effect of over 50% in size)
# How it was run: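 In this counter screen, HRE-bla ME-180 cell viability after 17 hrs of compound exposure at 37C was read by CellTiter-Glo luminescence, multiplexed with the beta-lactamase reporter measurement.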
# [9] = qHTS assay to identify small molecule antagonists of the estrogen related receptor signaling pathway with the pleiotropic PPARgamma coactivator (PGC) from Tox21 10K library (AID 1224841; call rule not given here; further: actives are mostly falling curves and most rising ones were filed inactive; nearly all actives have a fitted effect of over 50% in size; further: potency means the concentration at half of the fitted maximal effect; on activity, negative = inhibition: series mostly up to about 92 µM)
# How it was run: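 One-Glo luminescence, measured after half an hour at room temperature, quantified reporter output of PGC/ERR cells. These had been plated at 2,000 per well, incubated 6 h, dosed with compounds in DMSO, then kept 18 h at 37 C.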
# [10] = target: Thyrotropin receptor (Homo sapiens) (UniProt P16473); assay: qHTS assay to identify small molecule agonists of the thyroid stimulating hormone receptor (TSHR) signaling pathway (AID 1224843; calls by dose curve; further: nearly all actives have a fitted effect of over 45% in size)
# How it was run: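 Using 15 concentrations per compound in triplicate, cAMP production was monitored in TSHR-HEK293 cells after 30 min compound incubation at RT; HTRF reagents followed, with fluorescence intensity recorded after 1 h.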
# Sequence of Thyrotropin receptor (Homo sapiens) (P16473 whole entry, looked up): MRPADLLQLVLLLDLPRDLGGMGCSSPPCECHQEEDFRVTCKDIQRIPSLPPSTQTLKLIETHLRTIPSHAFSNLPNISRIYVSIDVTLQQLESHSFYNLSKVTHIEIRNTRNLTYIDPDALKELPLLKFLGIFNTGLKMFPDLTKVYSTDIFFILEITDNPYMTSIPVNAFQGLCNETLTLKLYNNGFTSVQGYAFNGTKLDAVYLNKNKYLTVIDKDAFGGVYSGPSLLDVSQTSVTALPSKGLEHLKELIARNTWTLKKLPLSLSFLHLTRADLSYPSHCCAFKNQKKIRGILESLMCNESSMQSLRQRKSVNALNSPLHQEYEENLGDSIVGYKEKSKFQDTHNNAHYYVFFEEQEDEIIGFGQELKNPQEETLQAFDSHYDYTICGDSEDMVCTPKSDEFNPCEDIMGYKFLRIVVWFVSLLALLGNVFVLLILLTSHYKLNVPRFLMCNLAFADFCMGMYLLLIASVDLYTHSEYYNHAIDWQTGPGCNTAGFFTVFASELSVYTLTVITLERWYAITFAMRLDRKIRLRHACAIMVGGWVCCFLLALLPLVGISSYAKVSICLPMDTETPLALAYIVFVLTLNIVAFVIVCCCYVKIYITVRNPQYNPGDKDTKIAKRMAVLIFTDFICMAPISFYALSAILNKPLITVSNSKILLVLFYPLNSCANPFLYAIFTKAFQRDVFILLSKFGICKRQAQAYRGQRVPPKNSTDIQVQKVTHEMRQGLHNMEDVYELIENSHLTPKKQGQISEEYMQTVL
# Sequence of Nuclear receptor subfamily 1 group I member 3 (Homo sapiens) (Q14994 whole entry, looked up): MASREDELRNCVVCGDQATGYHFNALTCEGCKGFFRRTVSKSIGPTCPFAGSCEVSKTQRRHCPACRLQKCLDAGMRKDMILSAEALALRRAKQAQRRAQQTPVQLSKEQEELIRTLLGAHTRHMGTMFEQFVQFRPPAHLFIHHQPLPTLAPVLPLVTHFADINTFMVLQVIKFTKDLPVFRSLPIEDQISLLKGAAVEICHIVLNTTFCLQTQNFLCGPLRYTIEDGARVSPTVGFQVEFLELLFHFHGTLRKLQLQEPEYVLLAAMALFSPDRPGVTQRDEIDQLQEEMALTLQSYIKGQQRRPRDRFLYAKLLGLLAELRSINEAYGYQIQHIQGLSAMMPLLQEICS
# Sequence of Luciferin 4-monooxygenase (Photinus pyralis) (P08659 whole entry, looked up): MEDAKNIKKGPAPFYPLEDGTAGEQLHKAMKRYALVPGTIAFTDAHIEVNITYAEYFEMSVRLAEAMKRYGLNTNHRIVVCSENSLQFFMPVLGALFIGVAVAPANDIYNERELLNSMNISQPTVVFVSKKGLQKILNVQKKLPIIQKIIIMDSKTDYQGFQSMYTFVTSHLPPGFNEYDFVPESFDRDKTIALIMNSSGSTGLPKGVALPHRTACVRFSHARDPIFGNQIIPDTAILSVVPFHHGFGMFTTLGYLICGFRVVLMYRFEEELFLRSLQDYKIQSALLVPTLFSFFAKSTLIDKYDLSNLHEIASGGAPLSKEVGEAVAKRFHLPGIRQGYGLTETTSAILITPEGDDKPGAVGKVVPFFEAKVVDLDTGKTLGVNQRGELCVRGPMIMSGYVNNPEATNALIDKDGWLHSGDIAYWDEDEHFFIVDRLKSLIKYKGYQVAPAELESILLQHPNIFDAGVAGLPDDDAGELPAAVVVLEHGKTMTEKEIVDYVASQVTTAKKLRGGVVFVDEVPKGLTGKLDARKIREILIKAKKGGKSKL
smiles,measurement,setting,value
CC(C)c1ccc2ncccc2c1,Potency,[1],31.7 µM (active)
same,outcome,[2],inactive
same,outcome,[3],inactive
same,Potency,[4],inactive
same,Potency,[5],inactive
same,outcome,[6],inactive
same,Potency,[7],inactive
same,Potency,[8],inactive
CCCCCCCCN1CCCC1=O,Potency,[1],inactive
same,outcome,[2],inactive
same,outcome,[3],inactive
same,Potency,[4],inactive
same,Potency,[5],30.6 µM (active)
same,outcome,[6],inactive
same,Potency,[9],inactive
same,Potency,[7],inactive
same,Potency,[8],inactive
Cc1cc(C)c(N=Nc2c(O)c(S(=O)(=O)O)cc3cc(S(=O)(=O)O)ccc23)cc1C,"activity change, negative = inhibition",[1],-6.78% [at 10.5 µM]
same,"viability change, negative = cytotoxic",[2],-15.6% [at 8.39 µM]
same,"activity change, negative = cytotoxicity",[3],0.232% [at 8.39 µM]
same,"activity, negative = inhibition",[4],-3.25% [at 8.39 µM]
same,activation,[5],7.37% [at 8.39 µM]
same,"viability change, negative = cytotoxic",[6],-4.24% [at 8.39 µM]
same,Potency,[9],0.959 µM (active)
same,activation,[7],-8.18% [at 8.39 µM]
same,"activity change, negative = cytotoxicity",[8],-6.32% [at 6.97 µM]
COc1ccc2cc1Oc1cc3c(cc1OC)CC[N+](C)(C)[C@H]3Cc1ccc(cc1)Oc1c(OC)c(OC)cc3c1[C@@H](C2)[N+](C)(C)CC3,Potency,[1],inactive
same,outcome,[2],inactive
same,outcome,[3],inactive
same,Potency,[4],inactive
same,Potency,[5],inactive
same,outcome,[6],inactive
same,Potency,[7],inactive
same,Potency,[10],inactive
same,Potency,[8],inactive
CC(=O)Oc1cccc(C)c1,Potency,[1],inactive
same,outcome,[2],inactive
same,outcome,[3],inactive
same,Potency,[4],inactive
same,Potency,[5],inactive
same,outcome,[6],inactive
same,Potency,[9],inactive
same,Potency,[7],inactive
same,Potency,[10],inactive
same,Potency,[8],inactive
CC1=NN(c2cccc(S(=O)(=O)O)c2)C(=O)C1,Potency,[1],inactive
same,outcome,[2],inactive
same,outcome,[3],inactive
same,Potency,[4],inactive
same,Potency,[5],inactive
same,outcome,[6],inactive
same,Potency,[7],inactive
same,Potency,[10],inactive
O=C(CO)[C@@H](O)[C@H](O)[C@@H](O)CO,Potency,[1],inactive
same,outcome,[2],inactive
same,outcome,[3],inactive
same,Potency,[4],inactive
same,Potency,[5],inactive
same,outcome,[6],inactive
same,Potency,[9],inactive
same,Potency,[7],inactive
same,Potency,[10],inactive
same,Potency,[8],inactive
CCOC(=O)CCC(=O)OCC,Potency,[1],inactive
same,outcome,[2],inactive
same,outcome,[3],inactive
same,Potency,[4],inactive
same,Potency,[5],inactive
same,outcome,[6],inactive
same,Potency,[9],inactive
same,Potency,[7],inactive
same,Potency,[10],inactive
same,Potency,[8],inactive
NS(=O)(=O)Cc1noc2ccccc12,Potency,[1],inactive
same,outcome,[2],inactive
same,outcome,[3],inactive
same,Potency,[4],inactive
same,Potency,[5],inactive
same,outcome,[6],inactive
same,Potency,[7],inactive
same,Potency,[10],inactive
CC(C(=O)O)c1cccc(Oc2ccccc2)c1 (stereo not given),Potency,[1],inactive
same,outcome,[2],inactive
same,outcome,[3],inactive
same,Potency,[4],inactive
same,Potency,[5],inactive
C=COCC1CCC(COC=C)CC1 (stereo not given),Potency,[1],inactive
same,outcome,[2],inactive
same,outcome,[3],inactive
same,Potency,[4],inactive
same,Potency,[5],inactive
same,outcome,[6],inactive
same,Potency,[9],inactive
same,Potency,[7],inactive
same,Potency,[10],inactive
same,Potency,[8],inactive
COCCOCC(OC)OC,Potency,[1],inactive
same,outcome,[2],inactive
same,outcome,[3],inactive
same,Potency,[4],inactive
same,Potency,[5],inactive
same,outcome,[6],inactive
same,Potency,[7],inactive
same,Potency,[10],inactive
same,Potency,[8],inactive
C=CCCC(=O)O,Potency,[1],inactive
same,outcome,[2],inactive
same,outcome,[3],inactive
same,Potency,[4],inactive
same,Potency,[5],inactive
same,outcome,[6],inactive
same,Potency,[7],inactive
same,Potency,[10],inactive
COc1cc(-c2ccc(=O)[nH]n2)ccc1OC(F)F,Potency,[1],inactive
same,outcome,[2],inactive
same,outcome,[3],inactive
same,Potency,[4],inactive
same,Potency,[5],inactive
same,outcome,[6],inactive
Cc1nc(C2CCCCC2)c(-c2ccc(S(N)(=O)=O)c(F)c2)o1,Potency,[1],inactive
same,outcome,[2],inactive
same,outcome,[3],inactive
same,Potency,[4],inactive
same,Potency,[5],inactive
same,outcome,[6],inactive
same,Potency,[9],inactive
same,Potency,[7],inactive
same,Potency,[10],inactive
same,Potency,[8],inactive
O=C(O)CCCC[P+](c1ccccc1)(c1ccccc1)c1ccccc1,Potency,[1],inactive
same,outcome,[2],inactive
same,outcome,[3],inactive
same,Potency,[4],inactive
same,Potency,[5],inactive
same,outcome,[6],inactive
same,Potency,[10],inactive
CN(C)C(=O)Oc1ccc[n+](C)c1,Potency,[1],inactive
same,outcome,[2],inactive
same,outcome,[3],inactive
same,Potency,[4],inactive
same,Potency,[5],inactive
same,outcome,[6],inactive
same,Potency,[7],inactive
same,Potency,[10],inactive
same,Potency,[8],inactive
C=C(C)C(=O)OCC(O)CO (stereo not given),Potency,[1],inactive
same,outcome,[2],inactive
same,outcome,[3],inactive
same,Potency,[4],inactive
same,Potency,[5],inactive
same,outcome,[6],inactive
same,Potency,[7],inactive
same,Potency,[10],inactive
same,Potency,[8],inactive
O=Cc1cccc(Br)c1,Potency,[1],inactive
same,outcome,[2],inactive
same,outcome,[3],inactive
same,Potency,[4],inactive
same,Potency,[5],inactive
same,outcome,[6],inactive
same,Potency,[9],inactive
same,Potency,[7],inactive
same,Potency,[10],inactive
same,Potency,[8],inactive
OCCCCCO,Potency,[1],inactive
same,outcome,[2],inactive
same,outcome,[3],inactive
same,Potency,[4],inactive
same,Potency,[5],inactive
same,outcome,[6],inactive
same,Potency,[7],inactive
same,Potency,[10],inactive
same,Potency,[8],inactive
CC[C@H]1OC(=O)[C@H](C)[C@@H](O[C@H]2C[C@@](C)(OC)[C@@H](O)[C@H](C)O2)[C@H](C)[C@@H](O[C@@H]2O[C@H](C)C[C@H](N(C)C)[C@H]2O)[C@](C)(OC)C[C@@H](C)C(=O)[C@H](C)[C@@H](O)[C@]1(C)O,Potency,[1],inactive
same,outcome,[2],inactive
same,outcome,[3],inactive
same,Potency,[4],inactive
same,Potency,[5],inactive
same,outcome,[6],inactive
same,Potency,[7],inactive
same,Potency,[8],inactive
COc1cccc(OC)c1C(=O)N[C@@H]1C(=O)N2[C@@H]1SC(C)(C)[C@@H]2C(=O)O,Potency,[1],inactive
same,outcome,[2],inactive
same,outcome,[3],inactive
same,Potency,[4],inactive
same,Potency,[5],inactive
same,outcome,[6],inactive
same,Potency,[10],inactive
O=C(O)CC(C(=O)O)S(=O)(=O)O (stereo not given),Potency,[1],inactive
same,outcome,[2],inactive
same,outcome,[3],inactive
same,Potency,[4],inactive
same,Potency,[5],inactive
same,outcome,[6],inactive
same,Potency,[7],inactive
same,Potency,[10],inactive
same,Potency,[8],inactive
CO[Si](C)(OC)c1ccccc1,Potency,[1],inactive
same,outcome,[2],inactive
same,outcome,[3],inactive
same,Potency,[4],inactive
same,Potency,[5],inactive
same,outcome,[6],inactive
same,Potency,[9],inactive
same,Potency,[7],inactive
same,Potency,[10],inactive
same,Potency,[8],inactive
C[N+]1(C)CCCC(OC(=O)C(O)(c2ccccc2)c2ccccc2)C1 (stereo not given),Potency,[1],inactive
same,outcome,[2],inactive
same,outcome,[3],inactive
